# What was measured:
# Experiment in all cases: DAPPL (digital affinity profiling via proximity ligation, sequencing); 10 mM Tris-HCl pH 7.5, 50 mM NaCl, 1 mM DTT, 4% glycerol, room temperature, 30 min; GST-TFs on glutathione beads, 16-mer random dsDNA library, 0.1% formaldehyde crosslink after washing; high values mean tight binding
# Conditions in all cases: protein: recombinant; tags: N-terminal GST; dsDNA, one strand shown
# FLI1 = biological target: T1, FLI1 (Homo sapiens, UniProt Q01543 1-452)
# T1 sequence: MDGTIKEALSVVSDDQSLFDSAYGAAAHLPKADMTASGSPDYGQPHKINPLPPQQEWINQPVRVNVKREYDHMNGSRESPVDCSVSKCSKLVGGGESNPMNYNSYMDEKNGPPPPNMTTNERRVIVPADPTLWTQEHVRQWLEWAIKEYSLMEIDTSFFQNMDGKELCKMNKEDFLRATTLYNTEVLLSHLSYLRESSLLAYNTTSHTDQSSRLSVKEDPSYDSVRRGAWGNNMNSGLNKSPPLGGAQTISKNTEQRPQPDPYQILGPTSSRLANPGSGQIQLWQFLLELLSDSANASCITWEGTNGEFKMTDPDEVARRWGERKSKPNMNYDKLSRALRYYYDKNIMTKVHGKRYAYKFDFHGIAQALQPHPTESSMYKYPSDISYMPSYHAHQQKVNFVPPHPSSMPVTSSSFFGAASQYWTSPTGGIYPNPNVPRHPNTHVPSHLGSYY
# Method in brief: (§1)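 Binding signal is given per hexamer as its read frequency for a factor divided by its frequency in the tag-only sample. GST-fused human transcription factors were expressed in yeast, captured on glutathione beads, barcoded with DNA and pooled with that sample, then incubated with 200 nmole of a 16-mer random double-stranded DNA library in Tris/NaCl/DTT/glycerol buffer for 30 min at room temperature. The pools were then washed, crosslinked, proximity-ligated, amplified by PCR and sequenced on an Illumina NextSeq500.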
# ELK1 = biological target: T2, ELK1 (Homo sapiens, UniProt P19419 1-428)
# T2 sequence: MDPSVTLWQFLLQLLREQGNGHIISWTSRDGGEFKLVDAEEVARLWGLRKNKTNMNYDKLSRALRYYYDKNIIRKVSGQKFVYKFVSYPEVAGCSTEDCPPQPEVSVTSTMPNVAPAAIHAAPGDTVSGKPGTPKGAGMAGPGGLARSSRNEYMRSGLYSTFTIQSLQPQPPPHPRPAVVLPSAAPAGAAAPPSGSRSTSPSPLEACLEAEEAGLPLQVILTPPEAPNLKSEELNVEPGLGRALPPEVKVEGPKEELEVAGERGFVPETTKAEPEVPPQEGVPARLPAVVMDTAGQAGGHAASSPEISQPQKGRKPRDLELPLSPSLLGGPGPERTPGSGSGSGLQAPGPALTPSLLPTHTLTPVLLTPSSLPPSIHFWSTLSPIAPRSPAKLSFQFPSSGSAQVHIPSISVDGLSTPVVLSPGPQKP
# Method in brief: as §1
# ERG = biological target: T3, ERG (Homo sapiens, UniProt P11308 1-479)
# T3 sequence: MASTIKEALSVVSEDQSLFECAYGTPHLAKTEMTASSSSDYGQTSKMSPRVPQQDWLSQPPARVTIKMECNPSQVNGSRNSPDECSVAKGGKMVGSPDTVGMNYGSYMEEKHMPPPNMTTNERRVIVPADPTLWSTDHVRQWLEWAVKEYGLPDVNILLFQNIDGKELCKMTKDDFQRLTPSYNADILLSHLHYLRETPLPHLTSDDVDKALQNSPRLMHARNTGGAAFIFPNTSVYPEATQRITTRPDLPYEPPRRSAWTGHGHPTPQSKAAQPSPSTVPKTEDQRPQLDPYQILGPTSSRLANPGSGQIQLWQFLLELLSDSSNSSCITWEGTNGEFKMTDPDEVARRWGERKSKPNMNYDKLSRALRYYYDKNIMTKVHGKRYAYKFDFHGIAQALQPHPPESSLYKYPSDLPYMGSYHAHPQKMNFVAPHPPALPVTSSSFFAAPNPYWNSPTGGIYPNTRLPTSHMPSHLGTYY
# Method in brief: as §1
# EHF = biological target: T4, EHF (Homo sapiens, UniProt Q9NZC4 1-300)
# T4 sequence: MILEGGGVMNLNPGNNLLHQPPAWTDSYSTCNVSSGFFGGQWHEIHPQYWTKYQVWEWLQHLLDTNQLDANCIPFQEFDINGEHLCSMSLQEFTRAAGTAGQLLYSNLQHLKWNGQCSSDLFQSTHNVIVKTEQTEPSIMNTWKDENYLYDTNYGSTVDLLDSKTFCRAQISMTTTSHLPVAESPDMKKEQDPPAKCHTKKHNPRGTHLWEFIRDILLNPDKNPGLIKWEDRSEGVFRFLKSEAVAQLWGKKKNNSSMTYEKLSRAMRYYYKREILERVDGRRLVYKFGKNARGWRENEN
# Method in brief: as §1
# SPI1 = SPI1 (Homo sapiens, UniProt P17947 1-270)
# Method in brief: as §1
# SPIB = SPIB (Homo sapiens, UniProt Q01892 1-262)
# Method in brief: as §1
# ELK3 = biological target: T5, ELK3 (Homo sapiens, UniProt P41970 1-407)
# T5 sequence: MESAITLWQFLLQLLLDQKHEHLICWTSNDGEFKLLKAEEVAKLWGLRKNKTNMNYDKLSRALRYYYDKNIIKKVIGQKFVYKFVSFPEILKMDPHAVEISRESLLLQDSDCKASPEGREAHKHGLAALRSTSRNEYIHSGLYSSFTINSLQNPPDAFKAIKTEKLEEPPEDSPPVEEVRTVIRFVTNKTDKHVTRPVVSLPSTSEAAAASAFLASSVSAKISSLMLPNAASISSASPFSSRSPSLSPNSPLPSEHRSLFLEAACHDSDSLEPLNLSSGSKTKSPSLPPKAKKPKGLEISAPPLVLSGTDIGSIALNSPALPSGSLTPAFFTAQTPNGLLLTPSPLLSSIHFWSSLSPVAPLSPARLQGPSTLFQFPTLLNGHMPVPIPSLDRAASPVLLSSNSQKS
# Method in brief: as §1
# ETV5 = ETV5 (Homo sapiens, UniProt P41161 1-510)
# Method in brief: as §1
# SPIC = biological target: T6, SPIC (Homo sapiens, UniProt Q8N5J4 1-248)
# T6 sequence: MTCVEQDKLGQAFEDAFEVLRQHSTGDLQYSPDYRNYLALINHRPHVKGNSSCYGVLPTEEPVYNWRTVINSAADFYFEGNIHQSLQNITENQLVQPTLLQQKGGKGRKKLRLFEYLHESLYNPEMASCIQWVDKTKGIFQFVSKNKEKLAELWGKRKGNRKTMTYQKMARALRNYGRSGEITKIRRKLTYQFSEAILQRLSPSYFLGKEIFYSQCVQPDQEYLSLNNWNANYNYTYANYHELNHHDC
# Method in brief: as §1
# ELF4 = ELF4 (Homo sapiens, UniProt Q99607 1-663)
# Method in brief: as §1
# ETV1 = ETV1 (Homo sapiens, UniProt P50549 1-477)
# Method in brief: as §1
# ETS2 = biological target: T7, ETS2 (Homo sapiens, UniProt P15036 1-469)
# T7 sequence: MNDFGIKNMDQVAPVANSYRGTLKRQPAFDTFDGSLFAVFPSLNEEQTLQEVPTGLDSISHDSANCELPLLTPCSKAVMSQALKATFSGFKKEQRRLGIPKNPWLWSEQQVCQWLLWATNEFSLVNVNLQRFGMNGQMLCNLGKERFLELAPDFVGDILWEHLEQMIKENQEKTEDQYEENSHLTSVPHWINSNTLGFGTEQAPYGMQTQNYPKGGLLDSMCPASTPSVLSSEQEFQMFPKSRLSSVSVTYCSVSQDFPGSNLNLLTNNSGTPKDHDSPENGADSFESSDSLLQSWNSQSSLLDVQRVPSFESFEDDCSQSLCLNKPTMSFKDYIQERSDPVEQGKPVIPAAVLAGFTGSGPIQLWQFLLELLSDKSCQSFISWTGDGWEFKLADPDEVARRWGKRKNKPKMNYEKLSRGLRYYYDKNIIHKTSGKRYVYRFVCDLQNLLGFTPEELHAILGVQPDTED
# Method in brief: as §1
# ELF5 = biological target: T8, ELF5 (Homo sapiens, UniProt Q9UKW6-2 1-255)
# T8 sequence: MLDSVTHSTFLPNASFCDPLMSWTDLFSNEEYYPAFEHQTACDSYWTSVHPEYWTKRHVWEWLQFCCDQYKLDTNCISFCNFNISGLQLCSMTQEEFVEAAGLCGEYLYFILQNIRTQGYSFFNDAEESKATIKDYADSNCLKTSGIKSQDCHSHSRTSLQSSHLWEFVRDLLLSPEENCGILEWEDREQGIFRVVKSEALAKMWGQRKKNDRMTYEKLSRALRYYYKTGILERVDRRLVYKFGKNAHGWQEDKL
# Method in brief: as §1
# ETV3 = biological target: T9, ETV3 (Homo sapiens, UniProt P41162-2 1-143)
# T9 sequence: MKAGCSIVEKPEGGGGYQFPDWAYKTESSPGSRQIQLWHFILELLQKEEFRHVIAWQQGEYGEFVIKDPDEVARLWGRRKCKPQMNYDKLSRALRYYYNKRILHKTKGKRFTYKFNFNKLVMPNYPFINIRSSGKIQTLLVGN
# Method in brief: as §1
# ETV6 = ETV6 (Homo sapiens, UniProt P41212 1-452)
# Method in brief: as §1
# SPIB, sequence (Q01892 whole entry): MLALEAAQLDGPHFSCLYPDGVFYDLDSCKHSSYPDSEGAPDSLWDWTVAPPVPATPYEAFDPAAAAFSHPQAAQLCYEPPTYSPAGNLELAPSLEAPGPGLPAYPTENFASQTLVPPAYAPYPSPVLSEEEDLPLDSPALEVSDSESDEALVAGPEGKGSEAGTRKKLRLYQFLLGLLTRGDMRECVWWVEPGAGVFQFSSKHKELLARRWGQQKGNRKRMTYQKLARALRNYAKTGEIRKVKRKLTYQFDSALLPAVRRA
# ETV1, sequence (P50549 whole entry): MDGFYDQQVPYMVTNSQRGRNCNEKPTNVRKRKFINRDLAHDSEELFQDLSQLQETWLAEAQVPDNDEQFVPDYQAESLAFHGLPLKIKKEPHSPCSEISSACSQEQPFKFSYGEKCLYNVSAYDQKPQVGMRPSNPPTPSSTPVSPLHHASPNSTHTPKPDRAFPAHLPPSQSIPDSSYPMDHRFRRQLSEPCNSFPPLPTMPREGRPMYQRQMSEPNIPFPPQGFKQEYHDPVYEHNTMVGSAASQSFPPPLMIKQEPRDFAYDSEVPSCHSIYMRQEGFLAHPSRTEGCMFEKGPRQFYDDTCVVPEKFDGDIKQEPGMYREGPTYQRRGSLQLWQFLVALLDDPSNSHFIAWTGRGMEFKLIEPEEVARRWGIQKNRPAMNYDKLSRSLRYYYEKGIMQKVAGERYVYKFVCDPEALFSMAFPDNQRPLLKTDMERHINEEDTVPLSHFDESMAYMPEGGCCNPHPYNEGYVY
# ETV5, sequence (P41161 whole entry): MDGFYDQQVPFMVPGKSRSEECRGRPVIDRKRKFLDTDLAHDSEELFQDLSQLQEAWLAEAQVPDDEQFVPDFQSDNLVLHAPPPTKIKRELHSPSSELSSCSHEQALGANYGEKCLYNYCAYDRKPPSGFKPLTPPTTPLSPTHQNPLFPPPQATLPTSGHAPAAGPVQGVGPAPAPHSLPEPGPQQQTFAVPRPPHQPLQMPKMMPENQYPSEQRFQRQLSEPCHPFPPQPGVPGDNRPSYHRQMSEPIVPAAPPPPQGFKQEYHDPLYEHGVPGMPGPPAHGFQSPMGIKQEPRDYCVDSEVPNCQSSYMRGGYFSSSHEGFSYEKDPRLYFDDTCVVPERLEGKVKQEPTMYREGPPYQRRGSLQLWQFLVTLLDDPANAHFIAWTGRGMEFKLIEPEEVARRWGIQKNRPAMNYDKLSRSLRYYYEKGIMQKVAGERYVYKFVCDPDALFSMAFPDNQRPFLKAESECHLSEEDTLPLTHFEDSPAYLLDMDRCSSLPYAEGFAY
# ETV6, sequence (P41212 whole entry): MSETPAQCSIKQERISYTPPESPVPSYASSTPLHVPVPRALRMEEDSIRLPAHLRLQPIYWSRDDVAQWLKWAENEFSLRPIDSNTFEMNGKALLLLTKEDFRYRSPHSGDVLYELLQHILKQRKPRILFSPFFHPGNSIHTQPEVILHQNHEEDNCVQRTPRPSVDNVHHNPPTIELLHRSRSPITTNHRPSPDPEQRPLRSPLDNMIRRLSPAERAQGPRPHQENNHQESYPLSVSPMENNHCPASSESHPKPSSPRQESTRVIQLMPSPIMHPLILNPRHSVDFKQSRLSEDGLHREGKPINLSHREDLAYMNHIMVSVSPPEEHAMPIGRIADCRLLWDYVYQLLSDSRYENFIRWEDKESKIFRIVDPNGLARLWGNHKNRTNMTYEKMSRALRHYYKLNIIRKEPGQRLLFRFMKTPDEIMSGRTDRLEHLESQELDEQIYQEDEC
# ELF4, sequence (Q99607 whole entry): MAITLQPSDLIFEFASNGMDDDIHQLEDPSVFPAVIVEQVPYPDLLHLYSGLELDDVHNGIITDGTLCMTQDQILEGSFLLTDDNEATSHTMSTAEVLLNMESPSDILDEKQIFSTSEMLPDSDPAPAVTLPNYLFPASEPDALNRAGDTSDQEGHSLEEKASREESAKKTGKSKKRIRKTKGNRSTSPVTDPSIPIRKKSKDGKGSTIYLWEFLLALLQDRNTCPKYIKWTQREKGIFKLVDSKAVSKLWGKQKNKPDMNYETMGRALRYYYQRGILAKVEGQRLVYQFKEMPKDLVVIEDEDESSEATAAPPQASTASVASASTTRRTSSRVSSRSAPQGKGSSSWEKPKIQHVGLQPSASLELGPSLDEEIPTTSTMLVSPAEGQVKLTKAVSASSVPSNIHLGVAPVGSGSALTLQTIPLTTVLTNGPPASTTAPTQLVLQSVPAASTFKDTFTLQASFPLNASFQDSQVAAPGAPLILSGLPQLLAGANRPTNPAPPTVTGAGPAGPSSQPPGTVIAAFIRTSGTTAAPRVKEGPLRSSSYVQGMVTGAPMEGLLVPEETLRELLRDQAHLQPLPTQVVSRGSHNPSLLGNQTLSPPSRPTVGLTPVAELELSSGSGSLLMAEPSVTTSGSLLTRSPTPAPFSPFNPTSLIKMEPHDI
sequence,measurement,setting,value
AGGAAC,binding signal,FLI1,"1.03 fold enrichment (6-mer frequency, TF over GST control)"
same,binding signal,ELK1,"1.08 fold enrichment (6-mer frequency, TF over GST control)"
same,binding signal,ERG,"1.05 fold enrichment (6-mer frequency, TF over GST control)"
same,binding signal,EHF,"1.06 fold enrichment (6-mer frequency, TF over GST control)"
same,binding signal,SPI1,"1.45 fold enrichment (6-mer frequency, TF over GST control)"
same,binding signal,SPIB,"1.11 fold enrichment (6-mer frequency, TF over GST control)"
same,binding signal,ELK3,"1 fold enrichment (6-mer frequency, TF over GST control)"
same,binding signal,ETV5,"1.1 fold enrichment (6-mer frequency, TF over GST control)"
same,binding signal,SPIC,"1.23 fold enrichment (6-mer frequency, TF over GST control)"
same,binding signal,ELF4,"1 fold enrichment (6-mer frequency, TF over GST control)"
same,binding signal,ETV1,"1.04 fold enrichment (6-mer frequency, TF over GST control)"
same,binding signal,ETS2,"1.08 fold enrichment (6-mer frequency, TF over GST control)"
same,binding signal,ELF5,"1.28 fold enrichment (6-mer frequency, TF over GST control)"
same,binding signal,ETV3,"1.05 fold enrichment (6-mer frequency, TF over GST control)"
same,binding signal,ETV6,"1.04 fold enrichment (6-mer frequency, TF over GST control)"
